Among the data in PMC7819943, “Rice protein-binding microarrays: a tool to detect cis-acting elements near promoter regions in rice” are binding signal values, retold here.

The full ranking holds about 35,000 sequences; the median of “fluorescence intensity (a.u.)” is about 10,000, and the highest 2% start at about 52,000. This is one part of a sample in which the highest values are shown more often than they occur.

The target in the assay is T1, OsWOX13 (Oryza sativa, UniProt Q5QMM3 1-267).
T1 sequence: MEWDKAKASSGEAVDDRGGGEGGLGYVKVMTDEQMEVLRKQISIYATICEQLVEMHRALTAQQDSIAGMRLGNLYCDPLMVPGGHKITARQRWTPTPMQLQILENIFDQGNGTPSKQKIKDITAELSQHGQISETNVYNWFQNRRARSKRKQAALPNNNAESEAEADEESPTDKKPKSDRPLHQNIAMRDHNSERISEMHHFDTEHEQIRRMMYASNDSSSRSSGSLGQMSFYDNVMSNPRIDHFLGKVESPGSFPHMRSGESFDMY
The assay can be described thus: protein-binding microarray (RPBM); PBS, 2% BSA, 51.3 ng/ul salmon testes DNA, 50 uM zinc acetate, 200 nM TF, 25 C, 1 h; high values mean tight binding. To be noted: protein: recombinant; tags: N-terminal polyhistidine and DsRed monomer fusion (pET32a); label: CyDye5-dUTP incorporated in the synthesized complementary strand; 3' TTTTT single-stranded linker to array surface; dsDNA, one strand shown. An outline of the steps:
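In PBS with 2% BSA, salmon testes DNA and 50 µM zinc acetate, 200 nM protein was incubated on a custom Agilent array at 25 °C for 1 h and then washed off. The array had been made double-stranded by primer extension with Cy5-dUTP and blocked with 2% BSA. The proteins were transcription factors fused N-terminally to polyhistidine and DsRed, expressed in E. coli BL21-CodonPlus and purified on Ni–NTA. The binding signal is per-feature fluorescence intensity (arbitrary units) from an Axon 4000B scanner.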
Take “AGAAATTGATTATGGATGAGTGCCCTTCTGCCTATTATGTCGGAGTCACCTAGTGCAG”: the binding signal is 55900 fluorescence intensity (a.u.).
For the sequence “GCCATATGATTATTTAATCTGATCCGGAGGATTAAACAAGCGGAGTCACCTAGTGCAG”, the binding signal is 14100 fluorescence intensity (a.u.).
Next, “CTTGAGATGATTAGACTCCTAATGTAGCTCATGATTATATCGGAGTCACCTAGTGCAG”: 14400 fluorescence intensity (a.u.); “GGATTTGATTGGATAAGCCGCTCGTAAGGACACCGTGCCTCGGAGTCACCTAGTGCAG”: 52300 fluorescence intensity (a.u.).
Next, “TACCTTAATTTATTGATTGCACTCTTGTTCTCACACGGTTCGGAGTCACCTAGTGCAG”: 53200 fluorescence intensity (a.u.).
Next, “GAACGGAGGATGCTGAGCTCTCTTATGAGGTCTATTTTCCCGGAGTCACCTAGTGCAG”: 65100 fluorescence intensity (a.u.).
For “TCATTTCTCCAATCATAGGAGCTGGCGCATTGATCGATCACGGAGTCACCTAGTGCAG”, the binding signal was 6160 fluorescence intensity (a.u.).
For “ATCCTTTTCTCCTTTTCTCGCAAAATCTCCAAAACCGCTTCGGAGTCACCTAGTGCAG”, the binding signal is 65500 fluorescence intensity (a.u.).
Next, “TGCGTGATTGTTGGGATTATTTTATTAATTGATCCAATGGCGGAGTCACCTAGTGCAG”: 57200 fluorescence intensity (a.u.); “TTAAAATTAAACTTTTGCAGTCTTTCTAATTTGCCTCCTCCGGAGTCACCTAGTGCAG”: 5220 fluorescence intensity (a.u.).
Next, “TGATTGATTGCTTGATTGGGAGTGTCCTTTGGGCGAGCTGCGGAGTCACCTAGTGCAG”: 64900 fluorescence intensity (a.u.); “TTATCCAAAACGTCAATTAATATAGAACTAGAGTGAGTACCGGAGTCACCTAGTGCAG”: 4500 fluorescence intensity (a.u.).
In the case of “ATAAGTTAATTTAAATAAATGGAGTAGAATATTATGATAGCGGAGTCACCTAGTGCAG” it was 26300 fluorescence intensity (a.u.); in that of “CCTCTTGATTGATTGCTCGGTCGACTGATTGCTTCTTACACGGAGTCACCTAGTGCAG”, 65000 fluorescence intensity (a.u.).
For the sequence “GTGCTTTAATCAGTAATTTTGCAATTGCTTTTGAATTTCACGGAGTCACCTAGTGCAG”, the binding signal is 5640 fluorescence intensity (a.u.).
Consider “AAGCCTAATTAATCCATCCTTAGCAGATGTGGGTTACCGTCGGAGTCACCTAGTGCAG”, for which the binding signal is 8630 fluorescence intensity (a.u.).
In the case of “ACTGATAACAAAATAATTTATAGGTAAAACTTTTAATATGCGGAGTCACCTAGTGCAG” it was 7340 fluorescence intensity (a.u.); in that of “CCAAATTCATCTTAATGTTTGATTATGATCAGCATCTTATCGGAGTCACCTAGTGCAG”, 4610 fluorescence intensity (a.u.).
Next, “AATAACTGATAAAAGATATATGATTTTGGAGAAATGTGTGCGGAGTCACCTAGTGCAG”: 26100 fluorescence intensity (a.u.); “TAGCCAATCTAATAGCTCATTCATATAATAATTACATACTCGGAGTCACCTAGTGCAG”: 4410 fluorescence intensity (a.u.); “AAAACCATCATCAATCAGCCGATCCTGATGTTGTCCCTGCCGGAGTCACCTAGTGCAG”: 25100 fluorescence intensity (a.u.).
In the case of “CAATCATTGATTGTTACTTTGTTAGTAATTGGTTAGTATACGGAGTCACCTAGTGCAG” it was 30100 fluorescence intensity (a.u.).
As for “TTTAACATTTCCCCTTATAATTTTACCAAATCACTATGTTCGGAGTCACCTAGTGCAG”, the binding signal is 4600 fluorescence intensity (a.u.).
Next, “AACAAGATTGTGATTCATACATCTGCATCTTATTTTGTATCGGAGTCACCTAGTGCAG”: 3650 fluorescence intensity (a.u.); “CCAAGCAAATAATCCGATAGATTGAATCGGTGAGTTACCACGGAGTCACCTAGTGCAG”: 9630 fluorescence intensity (a.u.); “CTTAATTAATATAATCGGCAGGAGCTCACTGTTTGTTAACCGGAGTCACCTAGTGCAG”: 52800 fluorescence intensity (a.u.).
For “AAATTAACTTAATTAATAAGTTGAGCAGCCTGTAGGCCTTCGGAGTCACCTAGTGCAG”, the binding signal is 17500 fluorescence intensity (a.u.).
Next, “TATAATTTAAATTCAAATTTGAATCGGGTATGTAAACTTTCGGAGTCACCTAGTGCAG”: 15500 fluorescence intensity (a.u.); “TCTATAAATTGGCCTAGTACCTGGAAAGTGAAATCTGCCACGGAGTCACCTAGTGCAG”: 7920 fluorescence intensity (a.u.).
Next, “AGTTCCCTCTAATTATAATTATAATGTCCTTGGTTTAGGACGGAGTCACCTAGTGCAG”: 16200 fluorescence intensity (a.u.).
Next, “AAAAGAATAATTTATTGTCTTGTTCAGTTAATCCCTCCCTCGGAGTCACCTAGTGCAG”: 3330 fluorescence intensity (a.u.); “TGCATAAGTGTTAAATTGACAGCCACTTGGTCTGTTCGTTCGGAGTCACCTAGTGCAG”: 21700 fluorescence intensity (a.u.); “CATGAGTAAATCAATCAGGGATGGCAACATTCAGGTTTAGCGGAGTCACCTAGTGCAG”: 12200 fluorescence intensity (a.u.).
On to “AATTCTGTGATTAGCGGGTGCTTTTCGAATGGATGGCATGCGGAGTCACCTAGTGCAG”, for which the binding signal is 29200 fluorescence intensity (a.u.).
Next, “CCGTGATTAGCCATAAGTGCTACAGTAACCCACATGTGCTCGGAGTCACCTAGTGCAG”: 57900 fluorescence intensity (a.u.).
In the case of “ATGTTCCTGATTACCCGGTTAGTAAAATTTGAATCGTACTCGGAGTCACCTAGTGCAG” it was 10600 fluorescence intensity (a.u.); in that of “TACTGATGAGCCACTGACGGGTGGGGCCAGTTGACTGACACGGAGTCACCTAGTGCAG”, 6930 fluorescence intensity (a.u.).
In the case of “ACAAAATAAAATGATGGGCATTTTCTTCAGTTACAATTTCCGGAGTCACCTAGTGCAG” it was 3910 fluorescence intensity (a.u.); in that of “TGTCACATCACATCGATCATTGATTTCACTTTGATTCCTCCGGAGTCACCTAGTGCAG”, 5220 fluorescence intensity (a.u.); in that of “ATATATATATATATATATATATATATATTATCGCTAATAACGGAGTCACCTAGTGCAG”, 31200 fluorescence intensity (a.u.).
With “TTGATCATGATGATATTTAATTTGTTTAGATCACACACTACGGAGTCACCTAGTGCAG”, the binding signal is 10200 fluorescence intensity (a.u.).
Next, “TCCACTTGGGTGATTAGAATCTGTCTTCCCTGTTTTAAGCCGGAGTCACCTAGTGCAG”: 7670 fluorescence intensity (a.u.); “TAGCTGATTATTACAGATGTTGGAGGATGAATAATTGTGACGGAGTCACCTAGTGCAG”: 13500 fluorescence intensity (a.u.).
On to “CTTTATAAATTGTGTCATCTACTCATGTGTGGTAGGTCAACGGAGTCACCTAGTGCAG”, for which the binding signal is 5450 fluorescence intensity (a.u.).
With “TGAAATAATTAATTAAATTATCATTAAGCCCCAAACCGAGCGGAGTCACCTAGTGCAG”, the binding signal is 57300 fluorescence intensity (a.u.).
In the case of “GTGTAATTATACTATAATTGTACTGTAATTACATCTGTCACGGAGTCACCTAGTGCAG” it was 56600 fluorescence intensity (a.u.).
Next, “ATGATTGATGTCTTTTATTTTCTTTGTACTAAGGAGCTTGCGGAGTCACCTAGTGCAG”: 62700 fluorescence intensity (a.u.).
In the case of “GATGAAACATTTGACATGAACTAAATTTTGTTCGGCAGTTCGGAGTCACCTAGTGCAG” it was 5180 fluorescence intensity (a.u.); in that of “TTCTGATCACAGATCAATTACTCTTGATCGCCCATTTATTCGGAGTCACCTAGTGCAG”, 9590 fluorescence intensity (a.u.); in that of “AGGACATAATTTTAATGGGGAAATTGGTTCCATACCATCTCGGAGTCACCTAGTGCAG”, 20500 fluorescence intensity (a.u.).
Take “ATGACTTGACGAGGTAAATAAAATTGGACCGGGCAGCAAACGGAGTCACCTAGTGCAG”: the binding signal is 3900 fluorescence intensity (a.u.).
In the case of “CGAGATTGATTAGGACTCGGAATCGATCGGAGTCGGAGTACGGAGTCACCTAGTGCAG” it was 54800 fluorescence intensity (a.u.).
In the case of “TGGGCAGCAGCTTGATTTGATTGCTTCATTTATCAAGTTGCGGAGTCACCTAGTGCAG” it was 13600 fluorescence intensity (a.u.); in that of “TCCAACGGTGCCGCTTAATTAGTGATTAATTATCCTAATTCGGAGTCACCTAGTGCAG”, 16400 fluorescence intensity (a.u.).
Next, “TGGACAACAATTCTTGATTGAATTTAATTAACGGATAACGCGGAGTCACCTAGTGCAG”: 28000 fluorescence intensity (a.u.).
Consider “AATATACTTAATTACCTCTATTAGTTAATATACTTAACACCGGAGTCACCTAGTGCAG”, for which the binding signal was 12000 fluorescence intensity (a.u.).
Next, “TTTTGCAATGTGATTTGCTGGTTTGGATAGTGGAGAAGTTCGGAGTCACCTAGTGCAG”: 3300 fluorescence intensity (a.u.).
In the case of “TAGCTAGATTGATAATGTACATATATGAATTTGTATGCGACGGAGTCACCTAGTGCAG” it was 55500 fluorescence intensity (a.u.); in that of “CTGATTGATTCGTAATAGTAGAATAGGACATGTTACCATACGGAGTCACCTAGTGCAG”, 64500 fluorescence intensity (a.u.); in that of “ACTTGACAGCCCTAATTGATCTTATTACATGCAGAGGATCCGGAGTCACCTAGTGCAG”, 56300 fluorescence intensity (a.u.).
Next, “ACGATCAAATTTAGACATGGAAACTCGTGACTGTGCTTATCGGAGTCACCTAGTGCAG”: 6550 fluorescence intensity (a.u.).
As for “TACAATCTGATTAATTAATTAGCACGGAAAATAATGTCAACGGAGTCACCTAGTGCAG”, the binding signal is 59200 fluorescence intensity (a.u.).
